In the library only some 4.9% were active in any assay of this set; here they are far more common.
Beta apoptosis: inhibitors of cytokine-induced beta cell apoptosis, primary screen, luminescence. INS-1E cytokine-induced death, ATP luminescence, 48 h; percent of positive-control rescue, neutral wells zero. actives 0.8% (n = 300,000). protection from apoptosis, % (test concentration not listed). AID 435005, 2010;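 active = Every replicate reaches about 75%, or at least half do and their mean reaches it too, limit read from the data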;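 also: 0% = cytokine-treated negative control wells and 100% = positive control rescue; higher means more ATP so stronger rescue from cytokine killing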
Mdm2 MdmX PPI: inhibitors of human Mdm2-MdmX association, primary screen, cell-based, luminescence, split luciferase, SaOS-2, uHTS. SaOS-2 split-luciferase Mdm2/MdmX complementation. actives 3% (n = 330,000). Protein Mdm4 (Homo sapiens) + E3 ubiquitin-protein ligase Mdm2 (Homo sapiens), …. inhibition, % at 8 µM;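 active = inhibition of at least 50% at 8 µM in the primary screen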
PP1 inh: PP1-alpha phosphatase inhibitors, primary screen, counter-screen for PP5 inhibitor project, biochemical, fluorescence, OMFP substrate, single point; Serine/threonine-protein phosphatase PP1-alpha catalytic subunit (Homo sapiens), P62136; purified PP1alpha; inhibition, % at 6.7 µM; actives 0.9% (n = 320,000);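 active = inhibition above the mean inhibition of all tested compounds plus 3 SD, computed separately for each screening campaign, cut at about 15% in these data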
CSC inhib: cancer stem cell viability inhibitors, primary screen, luminescence; AID 2717, 2010; cancer stem cell-like cells viability; actives 1.1% (n = 300,000); inhibition, % at 7.5 µM; in the data active = inhibition above about 75%; tested in HMLE shEcad cells
Calb FLC: C. albicans growth inhibition with fluconazole, primary screen, CaCi-2 strain, Alamar Blue fluorescence; AID 1979, 2009; actives 0.57% (n = 300,000); growth inhibition, % (test concentration not listed); C. albicans CaCi-2 (fluconazole-resistant clinical isolate) + fluconazole, 48 h;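 active = growth inhibition above about 58% in most replicates, limit read from the data, passing the limit was not always enough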;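 also: all wells also contain fluconazole at 8 µg/ml as a sub-toxic cotreatment; 0% = median of DMSO wells and 100% = median of geldanamycin control wells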
PP5 primary: PP5 phosphatase inhibitors, primary screen, biochemical, fluorescence; Serine/threonine-protein phosphatase 5 (Homo sapiens), P53041; purified PP5c, OMFP substrate fluorescence; inhibition, % at 6.7 µM; actives 0.18% (n = 320,000); AID 1987, 2009;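 active = inhibition above the campaign's mean inhibition across all tested compounds plus 3 SD, cut at about 9.5% in these data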;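 also: 0% = DMSO only and 100% = 100 µM cantharidin control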
PP5 inh confirm: PP5 phosphatase inhibitors, confirmation, biochemical, fluorescence, human; shares compounds with PP5 primary; Purified PP5, fluorogenic phosphatase substrate; inhibition, % at 6.7 µM; actives 22% (n = 460); AID 2331, 2010; in the data active = inhibition above about 9.5%
PP1 inh counter: PP1 phosphatase inhibitors, counter-screen for PP5 inhibitor project, biochemical, fluorescence, triplicate. shares compounds with PP5 primary. PP1 enzyme, fluorescent phosphatase substrate. inhibition, % at 6.7 µM. actives 4% (n = 460). AID 2355, 2010; in the data active = inhibition above about 16%
An asterisk follows results filed as active; ? = inconclusive; . = no result shown.

SMILES	Beta apoptosis	Mdm2 MdmX PPI	PP1 inh	CSC inhib	Calb FLC	PP5 primary	PP5 inh confirm	PP1 inh counter
CCC(=O)NC1OC(CO)C(O)C(O)C1O (configuration not stated)	-1.0	-6.4	-0.3	1.4	3.5	-1.9	.	.
COc1ccc(NC(=O)C2CC(=O)N(C)C(=Nc3ccc4c(c3)OCO4)S2)cc1 (configuration not stated)	-0.6	8.5	-3.3	48.7	5.9	12.2*	-1.2	0.4
COc1ccc(C(=O)N[C@H](C(=O)OCc2cc(=O)oc3cc(C)ccc23)C(C)C)cc1	4.5	-18.5	1.2	-11.1	2.8	1.5	.	.
COc1ccc(NC(=O)Cn2c(CCC(=O)O)ccc2-c2ccc(C)cc2)cc1	-9.8	6.5	4.9	-10.6	-3.0	-0.7	.	.
O=C(ON=C1CCN(c2ccc([N+](=O)[O-])cc2)CC1)c1ccccc1	-7.0	-9.4	1.5	.	-6.0	9.7*	-2.8	-1.5
Nc1ccc(O)cc1	3.4	.	13.1	18.4	.	10.9*	5.2	-1.8
COc1ccc(C2N(S(=O)(=O)c3ccccc3)CCN2S(=O)(=O)c2ccc(C)cc2)cc1 (configuration not stated)	9.0	15.6	1.0	3.4	3.2	10.0*	1.4	2.5
COc1cc(C(C)=O)ccc1COc1ccc(C(=O)O)cc1OC	-13.4	8.0	-0.5	-10.5	10.2	11.4*	-0.8	-1.1
O=C(NCCCCc1ccccc1)C12CN(Cc3ccccc3)CC1C(c1ccc([N+](=O)[O-])cc1)=NO2 (configuration not stated)	32.5	19.9	7.4	-11.9	-2.1	3.6	.	.
CCc1cccc(C)c1NC(=O)C1C2CCC(O2)C1C(=O)O (configuration not stated)	-5.4	5.7	8.2	19.4	-2.2	12.2*	6.9	5.9
CCOC(=O)c1ccc(Nc2nc(C)nc3c2nnn3Cc2ccccc2)cc1	.	13.0	7.7	8.3	7.0	3.6	.	.
Cc1cccc(NC(=O)C2C3C=CC(O3)C2C(=O)O)c1 (configuration not stated)	-3.8	4.1	-1.1	-8.7	-7.4	9.8*	-1.3	3.6
COC(=O)Nc1ccc(S(=O)(=O)N2CCC(C(=O)N3CCCC(C)C3)CC2)cc1 (configuration not stated)	-3.5	23.5	-2.8	1.3	-10.0	0.8	.	.
O=C(OCc1ccccc1)/C(=C/c1ccccc1Cl)NC(=O)c1ccco1	6.7	22.8	-0.6	29.2	9.3	2.1	.	.
COc1ccccc1N1CCN(C(=O)c2cccc(S(=O)(=O)Nc3ccccc3F)c2)CC1	-1.8	-3.1	.	-10.7	.	.	.	.
COC(=O)C1=C(C)NC(C)=C(C(=O)OC)C1c1cn(-c2ccccc2)nc1-c1ccco1	-0.3	24.4	5.9	4.3	-2.9	13.5*	2.3	2.6
CC(C)CNC(=O)c1cccc(NC(=O)COc2ccc([N+](=O)[O-])cc2)c1	-2.3	14.9	-1.6	-30.7	-13.6	1.0	.	.
O=C(Nc1ccc(C2CCCCC2)cc1)C1CCN(c2ncccn2)CC1	-2.3	4.0	-3.4	-14.9	-11.7	10.2*	-4.0	-3.0
CCCC(c1nnnn1CC1CCCO1)N1CCN(c2cc(Cl)ccc2C)CC1 (configuration not stated)	2.6	19.8	2.4	99.3*	15.9	1.5	.	.
N#Cc1cccc(S(=O)(=O)NCc2nnc3ccccn23)c1	-5.8	-7.9	-2.4	.	.	-1.0	.	.
O=C(C1CCC(CNS(=O)(=O)c2ccccc2)CC1)N1CCCCC1 (configuration not stated)	-13.2	-14.9	2.4	-27.3	-1.0	9.9*	-3.7	-4.7
Clc1cccc(OCCCCCN2CCOCC2)c1	2.1	1.9	-0.8	1.7	-14.2	10.2*	-5.3	-4.8
COc1cc(Br)c(C(=O)c2nccc3cc(OC)c(OC)cc23)cc1OC	-11.0	24.4	-3.1	-6.2	1.3	13.7*	43.3*	5.5
O=C(Nc1c(C(=O)NCc2ccco2)cnn1-c1ccccc1)c1cccc(F)c1	-2.6	5.0	-2.8	-20.5	18.7	10.5*	-7.0	-4.5
COC(=O)c1c(NC(=O)C2C3CCC(O3)C2C(=O)O)sc2c1CCCCCC2 (configuration not stated)	.	16.6	3.0	-0.6	15.4	11.8*	-0.1	-0.5
SMILES	Beta apoptosis	Mdm2 MdmX PPI	PP1 inh	CSC inhib	Calb FLC	PP5 primary	PP5 inh confirm	PP1 inh counter
CCOC(=O)Cn1c(-c2ccccc2)nc2ccccc2c1=O	-5.1	0.0	-4.1	-1.4	2.5	10.8*	-1.8	-1.9
COc1ccccc1N1CC(C)(C)C(=O)N(C(=O)c2ccc(Cl)cc2)C1=S	85.1*	30.8	-3.0	5.8	4.3	2.5	.	.
O=C1c2ccccc2NC(c2ccccc2)N1Cc1ccccc1 (configuration not stated)	-1.0	7.1	0.0	3.7	-7.9	2.9	.	.
Cc1cc(C)cc(N2C(N)=NC(N)=NC2c2ccccc2F)c1 (configuration not stated)	-3.5	-27.7	2.4	3.7	-1.1	1.4	.	.
Cn1nc(C(=O)NNC(=O)C2CSC3(C)CCC(=O)N23)c2ccccc2c1=O (configuration not stated)	-4.5	3.8	-4.1	-8.4	5.2	-0.3	.	.
COc1ccccc1NS(=O)(=O)c1ccc(N/N=C/c2c(C)nn(-c3ccccc3)c2N2CCCC2)c([N+](=O)[O-])c1	9.1	22.8	0.6	52.9	8.1	2.8	.	.
O=C(NC1CCCCC1)N1CCC(n2c(=O)[nH]c3ccccc32)CC1	6.4	3.0	11.2	.	-3.1	18.9*	-1.8	-1.2
CCOC(=O)c1c(NC(=O)C2C3CCC(O3)C2C(=O)O)sc2c1CCCC2 (configuration not stated)	.	-35.1	8.6	-10.3	16.1	14.1*	10.8*	6.7
CCCC(=O)Nc1cccc(C(=O)Nc2ccccc2OCC)c1	.	15.6	0.5	0.8	-0.6	-0.1	.	.
COc1cc(/C=C/C(=O)Nc2cc(C(F)(F)F)ccc2Cl)cc(OC)c1OC	5.7	44.5	5.2	.	1.3	9.9*	3.9	3.1
Cc1cc(C)cc(OCC(=O)N(C)CC(=O)Nc2ccc(Cl)c(C(F)(F)F)c2)c1	-7.6	13.1	4.4	.	.	10.4*	4.9	6.9
Cc1cccc(-c2nnc(NC(=O)c3ccc(Cl)cc3)o2)c1	-0.9	44.4	10.9	89.1*	?	9.6*	0.7	24.0*
